Screens as filed in PubChem BioAssay.
TRPV1 PAM: human TRPV1 potentiation; potentiation, % at 8.33 µM; 320,000 tested, 0.02% active; TRPV1-expressing cells, Fluo-8 calcium influx, capsaicin EC20 potentiation; in the data active = potentiation above about 80%; inconclusive = between about 30% and that limit
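Cells expressing TRPV1 were dye-loaded with Fluo-8 and read kinetically: 10 s baseline, 3 min after compound (agonist portion), then 2 min after EC20 capsaicin (allosteric enhancer portion). Calcium-bound dye fluorescence at 480/520 nm.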
uPA surface inh: inhibitors of cell surface uPA generation. cell surface uPA generation assay, qHTS. Potency, µM (titrated, usually from 38.3 µM), actives largely listed as inhibitors. 330,000 tested, 0.31% active; active = well fitted inhibition curve with a large enough effect; inconclusive = small, poorly fitted or top-dose-only effect; inactive = no such curve, though single readings can be large or run the other way; tested in mouse RAW 264.7 cells; also: nearly all actives have a fitted effect of over 55% in size
TRPV1 agonist: agonists of human vanilloid receptor 1 (TRPV1). Q8NER1. TRPV1-expressing cells, Fluo-8 calcium influx, agonist mode. activation, % at 8.33 µM. 320,000 tested, 0.19% active; in the data active = activation above about 80%; inconclusive = between about 30% and that limit
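Fluo-8 calcium influx in TRPV1-expressing cells, kinetic read (ex 480/em 520 nm). Compound added and read 3 min for agonist activity, followed by capsaicin at EC20 final and 2 min further read for enhancement.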
Gal4-VP16 FLuc: counter-screen for ROR gamma inhibitors: Gal4-VP16 reporter; 310,000 tested, 3.5% active; Potency, µM (highest dose often 53.6 µM), most hits filed as inhibitors; Drosophila S2 Gal4-VP16 UAS-luciferase, luminescence, 20 h;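 also: Gal4-VP16 expression switched on by copper sulfate through the metallothionein promoter; nearly all actives have a fitted effect of over 50% in size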
RORg inh: ROR gamma (mouse) transcription inhibition. 310,000 tested, 5.4% active. AID 2551. Drosophila S2 Gal4-RORgamma UAS-luciferase reporter, 20 h. Potency, µM (highest dose often 53.6 µM), usual class: inhibitors. P51450; also: nearly all actives have a fitted effect of over 60% in size
Target sequence (P51450 whole entry, looked up, the tested form may be a part): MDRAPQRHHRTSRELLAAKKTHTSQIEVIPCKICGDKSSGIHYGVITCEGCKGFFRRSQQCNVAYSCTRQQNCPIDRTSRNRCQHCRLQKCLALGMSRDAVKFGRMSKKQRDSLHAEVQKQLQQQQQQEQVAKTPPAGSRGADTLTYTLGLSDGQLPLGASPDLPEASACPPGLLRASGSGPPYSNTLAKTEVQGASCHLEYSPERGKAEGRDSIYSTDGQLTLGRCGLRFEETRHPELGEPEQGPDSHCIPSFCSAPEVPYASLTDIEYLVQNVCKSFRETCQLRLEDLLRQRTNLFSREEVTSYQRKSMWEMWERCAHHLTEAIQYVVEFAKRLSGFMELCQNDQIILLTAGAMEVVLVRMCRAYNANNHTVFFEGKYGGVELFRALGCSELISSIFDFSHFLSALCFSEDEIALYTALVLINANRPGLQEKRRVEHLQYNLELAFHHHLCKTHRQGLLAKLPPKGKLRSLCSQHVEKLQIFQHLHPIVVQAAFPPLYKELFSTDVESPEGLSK
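Read-out: Photinus luciferase luminescence; inhibitors lower reporter signal. Insect Schneider cells with Gal4-ROR gamma fusion under metallothionein promoter, UAS reporter; 700 uM final copper sulfate induction, 20 hr, ambient temperature.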
A number is an active result; . = inactive; ? = inconclusive; / = no result shown; [ ] = dose if it differs, or a comment. Rows were chosen to be rich in hits. Some 5.8% of all compounds tested hit in one or more screens of this group. Unless noted, calls follow the shape of the dose curve; as a rule, active = well fitted curve in the direction sought with a large enough effect; inconclusive = small, poorly fitted or top-dose-only effect, or another doubt; inactive = no such curve, though single readings can be large; an effect the other way counts as inactive or inconclusive.

SMILES	TRPV1 PAM	uPA surface inh	TRPV1 agonist	Gal4-VP16 FLuc	RORg inh
O=C(Nc1cccc(O)c1)c1ccccc1[N+](=O)[O-]	.	.	.	.	.
O=c1cc(-c2ccc(O)c(O)c2)oc2ccccc12	/	/	/	.	3.2µM
Cc1ccc(Cl)cc1N1CCN(S(=O)(=O)c2c(C)[nH]c(C)c2C(=O)N2CCCCC2)CC1	.	.	.	.	.
COc1cccc(CNC(=S)NC2CCCC2)c1	.	.	?	10µM	10µM
C[C@H]1CN=C(N(C)C)N1CCc1ccccc1	.	.	.	/	/
COCCNC(=O)c1ccc(S(=O)(=O)N2CCCc3ccccc32)cc1	.	.	.	16µM	.
CCCOc1ccc(-c2c(C(=O)N/N=C/c3ccc(OC)cc3)nnn2-c2nonc2N)cc1	.	.	.	?	16µM
C[Si](C)(C)Cl	/	/	/	.	.
COc1cccc(Nc2nnc(SCC(=O)N3CCOCC3)s2)c1	.	.	.	.	.
COc1ccccc1NC(=O)COC(=O)CCc1ccc(S(=O)(=O)N2CCOCC2)cc1	.	.	.	/	/
N#Cc1c(N)nc(SCc2ccccn2)c(C#N)c1-c1cccs1	.	/	.	.	13µM
CN(C)c1cc(Nc2ccc(O)cc2)c([N+](=O)[O-])c2nonc12	.	.	.	.	.
COc1ccccc1/C=C1\S/C(=N/NC(=O)c2cccc(Br)c2)NC1=O	.	.	.	0.56µM	0.32µM
Cc1ccc(O)c(CO)n1	/	.	/	.	.
CCN=C1NN=C(c2ccc(C)cc2)CS1	.	.	.	?	11µM
Fc1cccc(NC(=S)NCCc2ccccc2)c1	.	.	?	?	3.2µM
Cc1nc(NN)c2c3c(sc2n1)COC(C)(C)C3	.	.	.	.	13µM
COc1ccccc1-n1c(Cc2cccs2)n[nH]c1=S	.	.	.	.	10µM
Cc1ccc(C(=O)Nc2ccsc2C(=O)O)cc1	.	?	.	?	11µM
C=CCOc1ccc(CNc2nccs2)cc1OCC	.	.	.	.	.
C[C@@H]1CC[C@H]2C(=O)NC[C@@H](O)CN2[C@@H]1c1ccc(Br)cc1	/	/	/	.[10 µM]	.[10 µM]
O=C(O)C1CCCN1c1nc(C(F)(F)F)nc2ccccc12 (stereo not drawn)	.	.	.	.	.
Clc1cccc(CSc2nccn2-c2ccccc2)c1	.	.	.	.	5µM
COC(=O)N1CCC2(CC1)CCN(c1cccc(-c3ccccc3)c1)CC2	/	/	/	.	?
CC(=O)N(C)c1ccc(N=Cc2c(O)ccc3ccccc23)cc1	.	.	.	?	11µM
SMILES	TRPV1 PAM	uPA surface inh	TRPV1 agonist	Gal4-VP16 FLuc	RORg inh
S=c1[nH]nc(C2CCCCC2)n1/N=C/c1ccccc1	.	.	.	?	8.9µM
Cc1ccc(C(=O)NC(=S)NNC(=O)c2ccccc2)cc1	.	.	.	20µM	?
C[C@H]1/C=C\CC(=O)NCc2cccc(c2)CNC(=O)N[C@H]1c1ccccc1	/	/	/	.	.
CCOc1ccc(S(=O)(=O)N2CCC(C(=O)NC3CC3)CC2)cc1C	.	.	.	.	.
Cc1ccn(CC(=O)N/N=C/c2cc([N+](=O)[O-])ccc2O)n1	.	.	.	8.9µM	?
CC(C)(C)c1ccc(C(=O)NCC(=O)NNC(=O)c2ccccc2O)cc1	?	.	.	/	/
COc1ccc2oc(C(=O)c3ccccc3)c(N)c2c1	.	.	.	.	.
COc1ccc(Cl)cc1NC(=S)NCc1ccccn1	.	.	.	?	?
Fc1ccc(F)c(NC(=S)NCCc2ccccc2)c1	.	.	?	?	4.5µM
Oc1ccc(/C=N/NC(=S)N/N=C/c2ccc(O)cc2)cc1	.	.	.	.	.
COc1ccc(C2=C(C)C(N3CCN(C(=O)c4ccco4)CC3)=NS2(=O)=O)cc1	.	.	.	.	.
O=C1Nc2ccccc2/C1=C\c1cccn1-c1ccc(OC(F)(F)F)cc1	.	.	.	?	?
FC(F)(F)c1ccc(Cl)c(NC(=S)NC2CC2)c1	.	.	.	17.8µM	15.8µM
COCCC(=O)N1CCC(Oc2ccc(C(=O)N(C)C3CCCCC3)cc2)CC1	.	.	.	.	.
C/C(=N\Nc1cccc(C(=O)O)c1)c1ccc(Cl)s1	.	.	.	.	?
O=C(COc1ccc(Cl)cc1Cl)NC(=S)Nc1ccc(CN2CCOCC2)cc1	.	.	.	?	16µM
COc1ccc(/C=N/Nc2cc(C)nc3c(C)cccc23)cc1	.	?	.	?	?
O=C(Nc1ccccc1F)N(Cc1ccc(F)cc1)Cc1nc2ccccc2c(=O)[nH]1	.	.	.	?	.
CC1CCCCC1NC(=S)Nc1ccc(Cl)cc1Cl (stereo not drawn)	.	.	.	?	3.5µM
O=C(COC(=O)c1ccc([N+](=O)[O-])o1)Nc1ccc(F)cc1	/	.	/	/	/
Cc1ccc(C)c(/C=N/Nc2ccccn2)c1	.	.	.	.	10µM
COc1ccc(C2/C=C\CN(C(=O)CC(C)(C)C)C(C)C(=O)N2Cc2ccc(F)cc2)cc1 (stereo not drawn)	/	/	/	.	?
CCOC(=O)C(NCc1ccccn1)(NC(=O)c1cccnc1)C(F)(F)F (stereo not drawn)	.	.	.	.	16µM
CCN1C(C)=C(C(=O)OC)C(c2ccccc2)N2C(=O)[C@](O)(C(=O)OC)CC(C#N)=C12 (stereo partly drawn)	/	/	/	.[10 µM]	.[10 µM]
O=C(c1ccccc1)c1ccc(-c2ccc(O)cc2)cc1	.	.	.	18µM	3.5µM
SMILES	TRPV1 PAM	uPA surface inh	TRPV1 agonist	Gal4-VP16 FLuc	RORg inh
Oc1[nH]c2ccccc2c1N=NC(=S)N1CCOCC1	.	?	.	2.82µM	0.1µM
COc1ccc(OC)c(CC(=O)N2CCc3cc(OC)c(OC)cc3C2)c1	.	.	.	.	.
Cc1ccccc1/C=N/n1c(-c2cc(-c3ccccc3)n[nH]2)n[nH]c1=S	.	.	.	?	?
CCCCc1nc2c(c3c1CC(C)OC3)CN(CCC(C)C)CC2 (stereo not drawn)	/	/	/	.[10 µM]	.[10 µM]
COc1cccc(C(=O)NN/C(C)=C/C(=O)C(F)(F)C(F)(F)C(F)(F)F)c1	.	.	.	12.6µM	12.6µM
COc1cc(N/N=C/c2ccc(N(C)C)cc2)ncn1	?	3.5µM	.	?	?
Cc1ccc(SCC(Cc2ccccc2)N2CCN(C)CCC2=O)cc1 (stereo not drawn)	/	/	/	.	.
CCCn1c(=S)[nH]c2cc(C(=O)N3CCN(C4CCCCC4)CC3)ccc2c1=O	.	.	.	.	10µM
Cc1nc(C(=O)NNC(=O)c2ccc(C(F)(F)F)cc2)cs1	.	.	.	?	5µM
CC(=O)OC[C@@H]1O[C@@H](O/N=C2/C[C@@H](O)[C@@H](O)[C@@H]3[C@@H]4C(=O)N(c5cccc(Oc6ccccc6)c5)C(=O)[C@H]4CC[C@H]23)[C@H](OC(C)=O)[C@H](OC(C)=O)[C@@H]1OC(C)=O	/	/	/	.[10 µM]	.[10 µM]
O=C1C[C@@H](O)[C@@H](O)[C@H]2[C@@H]3C(=O)N(c4cccc(Oc5ccccc5)c4)C(=O)[C@@H]3CC[C@H]12	/	/	/	.[10 µM]	.[10 µM]
Cc1csc2ncnc(NNC(=O)c3ccc(Cl)cc3)c12	.	.	.	4.5µM	1.8µM
Cc1ccc(NC(=O)c2ccc(S(=O)(=O)N3CCCC3)cc2)cc1	/	.	/	/	/
